# Compounds with a hit are over-represented: about 3.5% of the library has one in this group of screens.
# ANO1 block: blocks the mouse calcium-activated chloride channel TMEM16A. Q8BHY3. HEK293 TMEM16A/YFP iodide influx fluorescence, ionomycin. normalized B-score (activity score, 25-100; higher = stronger inhibition) at 10 µM. 310,000 tested, 1.2% active. AID 588511;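 active = ratio plate-corrected score three or more library SD toward inhibition, starting fluorescence score within five deviations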;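 note: score derived from kinetic fluorescence span divided by baseline fluorescence per well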
# ANO1 activ: mouse TMEM16A channel activation, primary screen | AID 623877 | 340,000 tested, 0.3% active | B-score at 10 µM | HEK293 TMEM16A/YFP-H148Q/I152L, iodide quench fluorescence; stronger effect = lower value;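 active = fluorescence-ratio B-score plate-corrected deviation score at least 3 library SD below zero, with starting fluorescence score within 5 deviations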;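 note: channel opened by trigger with iodide after compound preincubation; score built on the fluorescence ratio of max minus min over baseline; more negative score means more quench and so TMEM16A activation or potentiation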
# KCNK9 inh: blocks the human KCNK9 two-pore domain potassium channel; HEK293 KCNK9, FluxOR thallium flux fluorescence; stronger effect = lower value; B-score at 10 µM; 310,000 tested, 1.2% active; Q9NPC2; AID 488922;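 active = ratio B-score over 3 SD below the library mean, with starting fluorescence within 5 SD of its mean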;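 note: negative B-score means less thallium flux so channel inhibition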
# KCNK3 block: human KCNK3 channel inhibition, primary screen. O14649. CHO-KCNK3 thallium flux, FluxOR fluorescence; stronger effect = lower value. B-score at 10 µM. 340,000 tested, 0.84% active;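 active = B-score under library mean minus 4 SD, starting fluorescence ratio at most library mean plus 5 SD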;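 note: more negative B-score means stronger inhibition of thallium flux through KCNK3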
# Kir21 block: blocks the mouse Kir2.1 inward-rectifier potassium channel | HEK293-Kir2.1, FluxOR thallium flux fluorescence; stronger effect = lower value | B-score at 10 µM | 310,000 tested, 0.85% active | AID 1672;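 active = fluorescence ratio B-score at or below minus 3 SD of library scores, with starting-brightness B-score within 2 SD, cut at about -4.2 in these data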;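 note: channel flux triggered by added potassium and thallium sulfate stimulus; B-score of peak minus minimum fluorescence over baseline after thallium stimulus; more negative B-score means stronger Kir2.1 block with less thallium influx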
# TMEM16A reconf: re-confirmation of mouse TMEM16A chloride channel inhibitors; shares compounds with ANO1 block; HEK293 TMEM16A/YFP-H148Q, iodide quench fluorescence; ionomycin added to raise cell calcium; inhibition, % at 10 µM; 2,300 tested, 39% active;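 active = mean duplicate percent inhibition, scaled so buffer wells are 0 and the reference blocker 100, over three buffer SD above buffer mean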
# HEK293 Ca mobil: counter-screen for TMEM16A inhibitors: effect on calcium mobilization. shares compounds with ANO1 block. TMEM16A/YFP HEK293, Fluo4 calcium mobilization. calcium response (% of ionomycin), % at 10 µM. 2,300 tested, 2% active. AID 652231;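 active = duplicate-averaged calcium signal over 20% of the ionomycin maximum, relative to buffer baseline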;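 note: each well's signal is peak minus trough fluorescence divided by its pre-addition baseline; 0% = buffer wells and 100% = ionomycin wells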
# Parental YFP cnt: parental YFP-HEK293 iodide quench counter-screen activity; shares compounds with ANO1 block; ionomycin; YFP ratio F(max-min)/F0 at 10 µM; 2,300 tested, under 10 active;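 active = yellow fluorescent protein signal ratio exceeding the buffer control mean by over 5 SD of those controls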;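 note: ratio is mean of duplicate wells from kinetic YFP trace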
# ClC-1 rat inh: rat ClC-1 inhibition, TMEM16A specificity screen. shares compounds with ANO1 block. CHO ClC-1-YFP, iodide influx fluorescence quench; iodide control reads 0, buffer control 100. ratio percent, % at 10 µM. 2,300 tested, under 10 active;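 active = duplicate-mean ratio percent above the mean of iodide-only control wells, which defines zero, plus 5 of their SD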;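 note: higher percent means stronger block of ClC-1 iodide influx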
# * = called active by the depositor; i = inactive; . = no result given.
SMILES,ANO1 block,ANO1 activ,KCNK9 inh,KCNK3 block,Kir21 block,TMEM16A reconf,HEK293 Ca mobil,Parental YFP cnt,ClC-1 rat inh
COc1ccc(-c2c3c(nc4sc5c(Cl)nc(C)nc5c24)CCC3)cc1,100*,i,i,i,-0.32,i,i,-1.2,-7
Cc1ccc2c(cnn2C(=O)CCC(=O)NC2CCCCC2)c1,i,i,i,i,-0.51,.,.,.,.
O=[N+]([O-])c1ccccc1/C=C\C=N\N1CCN(c2ccccc2)CC1,i,i,i,i,0.99,.,.,.,.
O=S(=O)(Cc1cc(Oc2ccccc2)nc(-c2ccccc2)n1)c1ccccc1,i,i,i,i,1.4,.,.,.,.
O=S(=O)(c1ccc(Cl)cc1)N1CCc2ccccc21,i,i,i,i,-4.7,.,.,.,.
C/C=C(\C)C(=O)NCCN1C2=NC[C@H](Cc3ccccc3)N2C[C@@H]1Cc1ccc(OC)cc1,i,i,i,i,-2,.,.,.,.
COc1ccccc1C(CC(=O)Nc1nccs1)c1ccco1 (stereo not drawn),i,i,i,i,-0.52,.,.,.,.
CCSc1nnc(-c2cc(Br)ccc2N=Cc2c(C)[nH]n(-c3ccccc3)c2=O)c(=O)[nH]1,100*,i,i,i,2.6,21%*,20%*,-0.97,-22
O=C(CCC1COc2ccccc2O1)NCc1ccccc1 (stereo not drawn),100*,i,i,i,0.86,i,i,-1.1,-16
CCC1(C)Cc2c(sc3[nH]c(=O)[nH]c(=O)c23)CS1 (stereo not drawn),100*,i,i,i,0.25,i,i,-1.1,-10
CCc1c(C)c2cc(Cl)c(O)c(CN3CCCC3)c2oc1=O,i,i,i,i,3,.,.,.,.
Cc1cc(C)c(C#N)c(SCC2COc3ccccc3O2)n1 (stereo not drawn),100*,i,i,i,2.5,i,i,-1.2,-10
CNC(=O)c1c(NC(=O)c2ccc(S(=O)(=O)N3CCCc4ccccc43)cc2)sc2c1CCN(C)C2,i,i,i,i,-1.8,i,i,-0.85,-2
O=C1CCCCc2sc(Br)c([N+](=O)[O-])c2N1,i,i,i,i,-1.1,.,.,.,.
O=C(Cn1[nH]c(=O)c2ccccc2c1=O)OCC(=O)N(Cc1ccccc1)Cc1ccccc1,100*,i,i,i,-0.09,i,24%*,-0.9,-14
O=C(COC(=O)COc1ccccc1)Nc1ncc([N+](=O)[O-])s1,.,i,.,i,.,.,.,.,.
Cc1noc(-c2ccccc2)c1NC(=O)Nc1ccccc1,i,i,i,i,-0.55,.,.,.,.
CCOC(=O)N1CCC(=C2c3ccc(Cl)cc3CCc3cccnc32)CC1,25*,i,i,i,-0.2,i,i,-1.1,-16
Cc1cc(C)nc(NCC(O)CNc2ccccc2Cl)n1 (stereo not drawn),25*,i,i,i,-2,36%*,i,-1.2,-14
Cc1cc(C)c(NC(=O)CSc2nnc(-c3ccncc3)n2Cc2ccco2)c(C)c1,i,i,i,i,-0.01,.,.,.,.
CC(C)[C@H](NC(=O)OC(C)(C)C)C(=O)N/N=C/c1cccc2nccnc12,i,i,i,i,0.72,.,.,.,.
CC(Sc1nc2ccccc2c(=O)n1C)C(=O)N(C)C1CCCCC1 (stereo not drawn),i,i,i,i,-0.96,.,.,.,.
COc1cc(CNCc2cccs2)ccc1OCc1ccccc1,i,i,i,i,-3,.,.,.,.
COc1ccc(CCN2C(=O)CSC2=Nc2ccc(C(C)C)cc2)cc1OC,100*,i,i,i,-0.28,53%*,i,-0.94,-28
Cc1ccc(OCC(=O)Nc2ccncc2)c(C)c1,25*,i,i,i,0.95,i,i,-1.3,-10
SMILES,ANO1 block,ANO1 activ,KCNK9 inh,KCNK3 block,Kir21 block,TMEM16A reconf,HEK293 Ca mobil,Parental YFP cnt,ClC-1 rat inh
CC1(C)CC(=O)C2=C(C1)OC1=C(C(=O)CC(C)(C)C1)C2c1ccc(O)cc1O,i,i,-7*,i,-8.3,i,i,-0.58,-4
Cc1ccc(S(=O)(=O)Nc2ccc3nc(C)sc3c2)cc1,25*,i,i,i,0.34,i,i,-1.2,-8
Cc1nc(OCc2ccccc2)c2ccccc2n1,100*,i,i,i,0.7,i,i,-1.2,-16
CCCCn1c(SCc2nc3ccccc3s2)nc2cc(S(N)(=O)=O)ccc21,25*,i,i,i,-0.73,i,i,-0.81,-3
O=c1ccc(-c2ccccc2)nn1Cc1ccccc1,i,i,i,i,0.3,.,.,.,.
O=C(Nc1ccc2c(c1)OCO2)N1CCN(C(=O)C2CCCO2)CC1 (stereo not drawn),25*,i,i,i,0.37,i,i,-1.1,-4
Cc1ccc(S(=O)(=O)N(C)c2ccc(C(=O)N(C)Cc3nc4ccccc4c(=O)[nH]3)cc2)cc1,.,i,.,i,.,.,.,.,.
O=C(N/N=C\c1c(O)ccc2ccccc12)c1ccc(S(=O)(=O)N2CCCCC2)cc1,i,i,i,i,-2.4,.,.,.,.
CCC(=O)N(CC)C1=C(O)c2ccccc2C(=O)C1=O,25*,i,i,i,-4.6*,26%*,i,-0.78,-10
Cc1ccc(N(CCC(=O)O)S(=O)(=O)c2ccccc2)cc1,i,i,i,i,0.43,.,.,.,.
CN(c1cccc(NC(=O)CSc2ccc(Cl)cc2)c1)S(C)(=O)=O,100*,i,i,i,0.57,28%*,i,-0.97,-4
CC(C)Oc1ncnc2c1[nH]c1ccccc12,25*,i,i,i,2.3,i,i,-0.99,-10
CCCCOCCCNC(=O)c1c(-c2ccccc2)noc1C,25*,i,i,i,0.41,i,i,-1.2,-15
CS(=O)(=O)c1ccc(Sc2nc3ccccc3[nH]2)c([N+](=O)[O-])c1,i,i,i,i,-0.15,i,i,-0.92,2
CCC(=O)c1ccc(N2CCN(C(=O)c3ccc(Br)cc3)CC2)c(F)c1,i,i,i,i,0.07,.,.,.,.
CCCCC(CC)C(=O)Nc1ccccc1C(=O)NC(C)C (stereo not drawn),i,i,i,i,-0.88,.,.,.,.

# Bioassay records (PubChem BioAssay)
